Reference: article PMC7819943, “Rice protein-binding microarrays: a tool to detect cis-acting elements near promoter regions in rice”
Over roughly 39,000 sequences, “fluorescence intensity (a.u.)” has its median near 4,300; the highest 2% begin near 39,000. This is one part of a sample in which the highest values are shown more often than they occur.

What follows are sequences tested against T1, OsSMF1 (Oryza sativa, UniProt Q6ZLB0 1-436) (assay: protein-binding microarray (RPBM); PBS, 2% BSA, 51.3 ng/ul salmon testes DNA, 50 uM zinc acetate, 200 nM TF, 25 C, 1 h; high values mean tight binding). Details: protein: recombinant; tags: N-terminal polyhistidine and DsRed monomer fusion (pET32a); chain copies: 2; label: CyDye5-dUTP incorporated in the synthesized complementary strand; 3' TTTTT single-stranded linker to array surface; dsDNA, one strand shown.
T1 sequence: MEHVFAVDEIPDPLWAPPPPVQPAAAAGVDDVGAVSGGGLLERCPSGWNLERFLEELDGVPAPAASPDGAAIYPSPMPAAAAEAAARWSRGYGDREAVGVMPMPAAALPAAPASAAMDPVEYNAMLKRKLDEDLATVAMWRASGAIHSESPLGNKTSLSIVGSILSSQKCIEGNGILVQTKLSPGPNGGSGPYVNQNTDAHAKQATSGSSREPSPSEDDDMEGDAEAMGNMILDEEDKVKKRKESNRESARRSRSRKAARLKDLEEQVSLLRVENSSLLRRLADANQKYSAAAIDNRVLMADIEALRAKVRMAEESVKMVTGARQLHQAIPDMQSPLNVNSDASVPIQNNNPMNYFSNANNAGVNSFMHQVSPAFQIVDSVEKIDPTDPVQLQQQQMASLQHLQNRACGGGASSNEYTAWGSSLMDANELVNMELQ
Method in brief: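 Per-feature fluorescence intensity (arbitrary units), read on an Axon 4000B scanner, is the binding signal. Transcription factors carrying an N-terminal polyhistidine tag and DsRed fusion were expressed in E. coli BL21-CodonPlus and purified on Ni–NTA. A custom Agilent array, made double-stranded by primer extension with Cy5-dUTP and blocked with 2% BSA, was incubated with 200 nM protein in PBS, 2% BSA, salmon testes DNA and 50 µM zinc acetate at 25 °C for 1 h and then washed.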

Question: Which binding signal does the source give for “TTACTACACGGATCGCGGTCACGTCACGTGGTCCATAGTCCGGAGTCACCTAGTGCAG” here?
Answer: 6690 fluorescence intensity (a.u.)

Question: How did the binding signal turn out when “CTTTCCCTATCTTTCTCCTCATCATATGTGTCATGATGCACGGAGTCACCTAGTGCAG” was run?
Answer: 9020 fluorescence intensity (a.u.)

Question: For “AGCTATCATGTAAGCGTCACGTCAATGCGATGCAGGGGCGCGGAGTCACCTAGTGCAG”, which binding signal is on record?
Answer: 4630 fluorescence intensity (a.u.)

Question: Which binding signal does the source give for “TTTAGTGGCAGTCTTATAATAACGATTCAAAATAGTGGCACGGAGTCACCTAGTGCAG” here?
Answer: 3190 fluorescence intensity (a.u.)

Question: How did the binding signal turn out when “ACAAATAAATCCTTAAATACACTAACTATCGAATGCACGCCGGAGTCACCTAGTGCAG” was run?
Answer: 41300 fluorescence intensity (a.u.)

Question: “AATATACAACACTATATTATTAATGCAGTCCAATCGATATCGGAGTCACCTAGTGCAG” was tested. Which binding signal did it give?
Answer: 37000 fluorescence intensity (a.u.)

Question: For “TAACAAATAACCTTAAGTCCTTAACAAATAATAAGTGCACCGGAGTCACCTAGTGCAG”, which binding signal is on record?
Answer: 3190 fluorescence intensity (a.u.)

Question: With “CCCGCCGTCGCCGGGGAAGACGACACGCCCGCCGTCCTTGCGGAGTCACCTAGTGCAG” as the sequence, how does the binding signal read?
Answer: 3580 fluorescence intensity (a.u.)

Question: How did the binding signal turn out when “ACATTGACTCAGCCACCACGTCACCTAAAATCGGGAACAGCGGAGTCACCTAGTGCAG” was run?
Answer: 13000 fluorescence intensity (a.u.)

Question: For “CACGATTGCTCGGTGAGCACTGAGCAGTGACCTCATTCGGCGGAGTCACCTAGTGCAG”, which binding signal is on record?
Answer: 3820 fluorescence intensity (a.u.)

Question: For “GACGCGTACGCACGGTGGGACGCGGTGGTGGGGTGCTGGGCGGAGTCACCTAGTGCAG”, which binding signal is on record?
Answer: 3920 fluorescence intensity (a.u.)

Question: For “AGCTGGACAAGATCGGAATAGTAGGCCAGGCCCAAAGCAACGGAGTCACCTAGTGCAG”, which binding signal is on record?
Answer: 49400 fluorescence intensity (a.u.)

Question: For “TGGTAGGGAAGCAGGTGGAAGGAGGACAGGAAGGCCCAATCGGAGTCACCTAGTGCAG”, which binding signal is on record?
Answer: 34000 fluorescence intensity (a.u.)

Question: Which binding signal does the source give for “ATAGGAAGGGAAGCAACGGAGGAGGAGATCGGCTGGTGGTCGGAGTCACCTAGTGCAG” here?
Answer: 7740 fluorescence intensity (a.u.)

Question: How did the binding signal turn out when “AAGAACGCCTTCGCGTGGGCCGCCGTCATCGGGATGTGGACGGAGTCACCTAGTGCAG” was run?
Answer: 3220 fluorescence intensity (a.u.)

Question: “CTCACTCGCTTGCGCTTCACCTCGCGGCATCGACTTCCTACGGAGTCACCTAGTGCAG” was tested. Which binding signal did it give?
Answer: 3630 fluorescence intensity (a.u.)

Question: “TTAAATGGTCATTCCTGTGTTTTACAATCATATATCTTACCGGAGTCACCTAGTGCAG” was tested. Which binding signal did it give?
Answer: 3990 fluorescence intensity (a.u.)

Question: For “GTCCATATATCCGATGTGACACGCCAACACTTTTCGTATCCGGAGTCACCTAGTGCAG”, which binding signal is on record?
Answer: 4090 fluorescence intensity (a.u.)

Question: With “CACATCGAACGGTCCAAGAACAACCACATCACCAATGTGCCGGAGTCACCTAGTGCAG” as the sequence, how does the binding signal read?
Answer: 3710 fluorescence intensity (a.u.)

Question: “AAGATCATCACAATTCATCACTCACAACCACATCACATCCCGGAGTCACCTAGTGCAG” was tested. Which binding signal did it give?
Answer: 3260 fluorescence intensity (a.u.)

Question: With “TGGCTTCACTTGCAACGGTACAAGAACCACCATCACTTCCCGGAGTCACCTAGTGCAG” as the sequence, how does the binding signal read?
Answer: 40100 fluorescence intensity (a.u.)

Question: “CGCCTCTGCGGTCTCCTTCGTCACCCGCGCGTCAACCAACCGGAGTCACCTAGTGCAG” was tested. Which binding signal did it give?
Answer: 4290 fluorescence intensity (a.u.)

Question: For “CCGTTGCCGCGCCGTGGACCGACAGCCACTGACGTCACCCCGGAGTCACCTAGTGCAG”, which binding signal is on record?
Answer: 18600 fluorescence intensity (a.u.)

Question: Which binding signal does the source give for “TCTGCCGCCGGCCGCGGCGAGGGATGGCATTGGCGTGGCGCGGAGTCACCTAGTGCAG” here?
Answer: 3550 fluorescence intensity (a.u.)

Question: Which binding signal does the source give for “AGACCGCTCGCGCGTACGTGACGCGATCGGGCAGCGCGGGCGGAGTCACCTAGTGCAG” here?
Answer: 4060 fluorescence intensity (a.u.)

Question: Which binding signal does the source give for “AGTTTTGTACGCATGTGTGGCGCTGACGTCATGCCCGATCCGGAGTCACCTAGTGCAG” here?
Answer: 18000 fluorescence intensity (a.u.)

Question: For “CTCTCGAAGCTGCCCTAGCCTCTCCGCTGCTCCGATCCACCGGAGTCACCTAGTGCAG”, which binding signal is on record?
Answer: 24500 fluorescence intensity (a.u.)

Question: Which binding signal does the source give for “ATACTTGGACTATTCTCTTTCGGAAACTTGACTAGTTACACGGAGTCACCTAGTGCAG” here?
Answer: 43200 fluorescence intensity (a.u.)

Question: How did the binding signal turn out when “GGACACCCGCTCCGCGTCGCGCGCACGCTAGAAGAACTCCCGGAGTCACCTAGTGCAG” was run?
Answer: 3140 fluorescence intensity (a.u.)

Question: Which binding signal does the source give for “CCCCTTCATGCCAGCACGCTCCCCACATCCACCCACCACCCGGAGTCACCTAGTGCAG” here?
Answer: 3320 fluorescence intensity (a.u.)

Question: “GTTAATGGTGACTTTATTTTCGTCTGTTACAAAACGGAAGCGGAGTCACCTAGTGCAG” was tested. Which binding signal did it give?
Answer: 3250 fluorescence intensity (a.u.)

Question: How did the binding signal turn out when “GATTAATTGATTTATTTCTTTCTGCTTTACCCGGTCGCCACGGAGTCACCTAGTGCAG” was run?
Answer: 19200 fluorescence intensity (a.u.)

Question: For “TTTCACGAAACCCAGTGATCCTGTCAGGTATCCTATGTACCGGAGTCACCTAGTGCAG”, which binding signal is on record?
Answer: 3760 fluorescence intensity (a.u.)

Question: For “AATTGCTATGGTTACACCCGGCCGAAGCAAAGTCACCACTCGGAGTCACCTAGTGCAG”, which binding signal is on record?
Answer: 3520 fluorescence intensity (a.u.)

Question: Which binding signal does the source give for “CGCGCGAGTGCTAGGAAGCTGAGTCACGCCCGCCCTCCTCCGGAGTCACCTAGTGCAG” here?
Answer: 10700 fluorescence intensity (a.u.)

Question: For “ATTCACTGGAGGTGGTGCATCAGCATCACCAAAGCTAGCACGGAGTCACCTAGTGCAG”, which binding signal is on record?
Answer: 3970 fluorescence intensity (a.u.)

Question: How did the binding signal turn out when “TTTTGGATGCAGCATATGGTTGTCCCGATGCAAAATCCTCCGGAGTCACCTAGTGCAG” was run?
Answer: 4530 fluorescence intensity (a.u.)

Question: “ATTTACTGCCTATTCGTGAGTTGGTCCTCCTGACTCTGACCGGAGTCACCTAGTGCAG” was tested. Which binding signal did it give?
Answer: 3750 fluorescence intensity (a.u.)

Question: Which binding signal does the source give for “ATTCGGTGGGTTGAGGCAGTGATGTGGTGAGAGGAGAAAGCGGAGTCACCTAGTGCAG” here?
Answer: 3440 fluorescence intensity (a.u.)

Question: With “AATTGGACAATTCATCATAAATTTTGCATGAATGATGACACGGAGTCACCTAGTGCAG” as the sequence, how does the binding signal read?
Answer: 3750 fluorescence intensity (a.u.)

Question: With “GGTGGGGACCACCAGGACGGACGTGTAGGGCCTCCTGAAGCGGAGTCACCTAGTGCAG” as the sequence, how does the binding signal read?
Answer: 4270 fluorescence intensity (a.u.)

Question: “AGGCTCCCCTGAGTCGTGACGTGCACTCGAAAGTCGAAAGCGGAGTCACCTAGTGCAG” was tested. Which binding signal did it give?
Answer: 41100 fluorescence intensity (a.u.)
